Experimental data: the OligoGym collection
Further: reference of the scale not given here.

The sequences below were run against GABRP (assay: pooled miR-30 sensor sort-seq; sequence = guide strand). Settings: shRNA.
With TTTGAATTGTGAAATAATCAAC the sensor-assay potency score (higher = more potent) was -1.06.
TTGGACTCCACAATGTAAGTAT gave a sensor-assay potency score (higher = more potent) of 0.553.
In the case of TTTTCTCGGAAGACAAACTTGA, the sensor-assay potency score (higher = more potent) is reported as -0.264.
With TTGCCTTCAAACACCAGCCGCT the sensor-assay potency score (higher = more potent) was 0.206.
Sequence AAATACAGAACATTCCTCCGAA has a sensor-assay potency score (higher = more potent) of 0.853.
For TAGTCAACGTTGTCGCTGGAAA, the sensor-assay potency score (higher = more potent) was -1.15.
TAGTAATACTGACTTCTTCTAC was tested, and the sensor-assay potency score (higher = more potent) was -0.185.
With ATAGTGATCAACATTACTGGGG the sensor-assay potency score (higher = more potent) was 0.527.
With TTGATGATATTAGTAATACTGA the sensor-assay potency score (higher = more potent) was -0.994.
AAACTTGAACTTGTCGCTGGTT gave a sensor-assay potency score (higher = more potent) of 0.218.
In the case of TACATCATTATCTTGTCCTGTT, the sensor-assay potency score (higher = more potent) is reported as 0.716.
Sequence TTCTCGGAAGACAAACTTGAAC has a sensor-assay potency score (higher = more potent) of -1.47.
ACAAACTTGAACTTGTCGCTGG gave a sensor-assay potency score (higher = more potent) of 0.62.
With TTACATGCAACAGTTGTCGTGA the sensor-assay potency score (higher = more potent) was 0.789.
Work on ATAATCAACAATCCTGCCCATC yielded a sensor-assay potency score (higher = more potent) of -0.969.
TTCATTGTCAAGTCACTGTAGT showed a sensor-assay potency score (higher = more potent) of 0.147.
TCAAACTGTAAGACCAATCTAG showed a sensor-assay potency score (higher = more potent) of 0.125.
TTACTCTCTGAAATGCTAGAGA gave a sensor-assay potency score (higher = more potent) of -0.589.

These sequences were tested against GALE in the same assay as above. Settings: shRNA.
Sequence TGAAGAACTTGGACTTGCCGTA has a sensor-assay potency score (higher = more potent) of -0.185.
Work on TCTGTAATAATCCAGAGGCTTC yielded a sensor-assay potency score (higher = more potent) of -1.35.
Work on TTCCCGTACACAGTGGCTGAGC yielded a sensor-assay potency score (higher = more potent) of -0.834.
With TGGATGACCGCCATAAAGCTGT the sensor-assay potency score (higher = more potent) was -0.62.
For TACTTTTTGAAGAGACGCTGTA, the sensor-assay potency score (higher = more potent) was -0.402.
Sequence TTCCAAGTCTTGTCTGCCTGGC has a sensor-assay potency score (higher = more potent) of -0.133.
In the case of TTCTGCTTCTGCCAGCGCCAGA, the sensor-assay potency score (higher = more potent) is reported as -1.44.
TCTGTGTCATAGTCATTGCCAA gave a sensor-assay potency score (higher = more potent) of -0.861.
With ATCCTCACACATCCTGTCCAGC the sensor-assay potency score (higher = more potent) was -0.56.
Work on TTGTACGGGATCTTCTTCCCAG yielded a sensor-assay potency score (higher = more potent) of 0.364.
TACACAGTGGCTGAGCTGCTGA was tested, and the sensor-assay potency score (higher = more potent) was -1.04.
For TTCCTCGATGAAGAACTTGGAC, the sensor-assay potency score (higher = more potent) was -0.651.
Sequence AACACCAGGTTCTTCACCCCGT has a sensor-assay potency score (higher = more potent) of -0.43.
Sequence AATAGCGCAGCAGCACTGCGTT has a sensor-assay potency score (higher = more potent) of -1.17.
For TAACTCTGTAATAATCCAGAGG, the sensor-assay potency score (higher = more potent) was -0.909.
TGAAATAGCGCAGCAGCACTGC was tested, and the sensor-assay potency score (higher = more potent) was -0.836.
TAAGGCTGCAATGTGGCCCTTG was tested, and the sensor-assay potency score (higher = more potent) was 0.223.
Work on TCAAACTCCACAGAGCGGCCTG yielded a sensor-assay potency score (higher = more potent) of -0.0381.
TCACACATCCTGTCCAGCCCTA showed a sensor-assay potency score (higher = more potent) of -0.0923.
With TACTTTGGAAAGCTCTTTCAGA the sensor-assay potency score (higher = more potent) was -0.275.
Sequence ATGAAGAACTTGGACTTGCCGT has a sensor-assay potency score (higher = more potent) of -1.09.
Sequence TCGATGAAGAACTTGGACTTGC has a sensor-assay potency score (higher = more potent) of -0.0111.
